This is an account of results in PubChem BioAssay (Tox21).

A short description of experiment [1]: qHTS assay to test for compound auto fluorescence at 460 nm (blue) in HEK293 cell free culture (AID 720681). Further: potency means the concentration at half of the fitted maximal effect. The method in brief:
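Blue fluorescence (Ex 405/Em 460 nm, triamterene-equivalent) was read immediately after pin transfer of compound or DMSO into medium (DMEM, 10% FBS) without cells.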
(In general: In qHTS, concentration-response curves come from the screen itself.)

Experiment [2] in a line: qHTS assay to test for compound auto fluorescence at 535 nm (green) in HEK293 cell free culture (AID 720682). The method in brief: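 Cell-free medium (DMEM, 10% FBS) receives compound or DMSO by pintool. Plate read directly at Ex 485/Em 535 nm. Signal converted to fluorescein equivalency.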
A short description of experiment [3]: qHTS assay to test for compound auto fluorescence at 590 nm (red) in HEK293 cell free culture (AID 720683). The method in brief:
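Red-channel autofluorescence of compounds in culture medium (DMEM, 10% FBS), no cells, measured at 540/590 nm. Rose Bengal sodium is the reference fluorophore for equivalence.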

Experiment [4] is described as follows: qHTS assay to test for compound auto fluorescence at 590 nm (red) in HepG2 cell free culture (AID 720684). The method in brief:
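No cells present: MEM + 10% FBS only. Compound pinned in, red label read (540/590 nm). Activity = fluorescence equivalent to Rose Bengal sodium.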

Experiment [5] is described as follows: qHTS assay to test for compound auto fluorescence at 460 nm (blue) in HepG2 cell free culture (AID 720685). The method in brief:
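Cell-free plates of MEM plus 10% FBS received 23 nL compound or DMSO vehicle; blue-channel (405/460 nm) intensity scored against triamterene as reference fluorophore.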

Experiment [6] is described as follows: qHTS assay to test for compound auto fluorescence at 535 nm (green) in HepG2 cell free culture (AID 720686).
In experiment [7] the target is Glucocorticoid receptor (Homo sapiens) (UniProt P04150). Description: qHTS assay to identify small molecule agonists of the glucocorticoid receptor (GR) signaling pathway (AID 720691; active means well fitted activation curve with a large enough effect in the signal ratio in the repeat runs, not every such curve was filed as active; inconclusive means weak or mixed curves, or effect the other way; inactive means no such curve, though single readings can be large or run the other way; the % refers to the signal ratio; further: potency means the concentration at half of the fitted maximal effect). The method in brief: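 Steps: seed GR-bla HeLa cells, incubate 4 h at 37 C/5% CO2; pin-transfer DMSO-dissolved compounds; incubate 18 h at 37 C; add LiveBLAzer B/G FRET substrate; after 2 h at room temperature, measure fluorescence.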
Glucocorticoid receptor (Homo sapiens), sequence (P04150 whole entry, looked up): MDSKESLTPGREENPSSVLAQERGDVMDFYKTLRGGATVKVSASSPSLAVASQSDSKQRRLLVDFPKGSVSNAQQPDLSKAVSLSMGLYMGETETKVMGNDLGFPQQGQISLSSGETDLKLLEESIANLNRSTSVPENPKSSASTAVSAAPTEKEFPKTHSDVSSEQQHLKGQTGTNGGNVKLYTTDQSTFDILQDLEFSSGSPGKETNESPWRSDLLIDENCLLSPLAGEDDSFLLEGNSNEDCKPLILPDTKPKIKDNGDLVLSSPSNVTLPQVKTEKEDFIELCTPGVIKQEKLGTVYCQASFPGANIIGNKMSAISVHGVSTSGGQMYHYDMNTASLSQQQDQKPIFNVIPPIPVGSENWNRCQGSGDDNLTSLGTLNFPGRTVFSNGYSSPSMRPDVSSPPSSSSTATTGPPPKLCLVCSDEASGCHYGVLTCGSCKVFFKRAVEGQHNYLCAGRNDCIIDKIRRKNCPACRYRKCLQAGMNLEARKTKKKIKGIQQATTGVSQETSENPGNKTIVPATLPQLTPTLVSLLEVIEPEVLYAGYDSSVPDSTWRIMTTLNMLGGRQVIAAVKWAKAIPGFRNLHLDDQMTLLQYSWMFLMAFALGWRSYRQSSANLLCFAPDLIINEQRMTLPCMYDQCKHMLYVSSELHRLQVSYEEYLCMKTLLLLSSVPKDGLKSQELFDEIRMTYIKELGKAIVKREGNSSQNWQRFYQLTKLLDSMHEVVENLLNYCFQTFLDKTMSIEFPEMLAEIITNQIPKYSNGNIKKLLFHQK

Experiment [8] in a line: qHTS assay to identify small molecule antagonists of the glucocorticoid receptor (GR) signaling pathway - cell viability counter screen (AID 720693). Further: nearly all actives have a fitted effect of over 55% in size.
The nature of experiment [9]: qHTS assay for identifying genotoxic compounds that show differential cytotoxicity against isogenic chicken DT40 cell lines with known DNA damage response pathways - wild type cell line (AID 743012). Further: nearly all actives have a fitted effect of over 60% in size. Further: potency means the concentration at half of the fitted maximal effect. The method in brief: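 Cytotoxicity in repair-proficient parental chicken DT40 cells serves as the comparator for Rad54/Ku70- and Rev3-deficient lines. Cells were exposed to compounds for 40 h at 37 C/5% CO2, and ATP-based luminescence (CellTiter-Glo) measured viability.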

The nature of experiment [10]: qHTS assay for identifying genotoxic compounds that show differential cytotoxicity against isogenic chicken DT40 cell lines with known DNA damage response pathways - Rad54/Ku70 mutant cell line (AID 743015). Further: nearly all actives have a fitted effect of over 60% in size. Further: potency means the concentration at half of the fitted maximal effect.
Experiment [11] in a line: qHTS assay to identify small molecule antagonists of the androgen receptor (AR) signaling pathway - cell viability counter screen (AID 743033; further: nearly all actives have a fitted effect of over 45% in size; further: potency means the concentration at half of the fitted maximal effect).
Experiment [12] can be described thus: qHTS assay to identify small molecule antagonists of the androgen receptor (AR) signaling pathway using the MDA cell line - cell viability counter screen (AID 743041; further: nearly all actives have a fitted effect of over 45% in size; further: potency means the concentration at half of the fitted maximal effect). The method in brief: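 Using the breast carcinoma line MDA-kb2 AR-luc, test chemicals were co-incubated with R1881 for 16 h; CellTiter-Fluor reagent, added at 15.5 h, provided a fluorescence measure of live cells.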

For experiment [13], the target named is Glucocorticoid receptor (Homo sapiens) (UniProt P04150). Description: qHTS assay to identify small molecule antagonists of the glucocorticoid receptor (GR) signaling pathway (AID 720692; active means well fitted inhibition curve with a large enough effect in the signal ratio in the repeat runs, not every such curve was filed as active; inconclusive means weak or mixed curves, or effect the other way; inactive means no such curve, though single readings can be large or run the other way; the % refers to the signal ratio). The method in brief:
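Antagonism was scored as loss of dexamethasone-driven (5 nM final) reporter signal in HeLa cells bearing a glucocorticoid response element–beta-lactamase construct, after 18 h compound exposure at 37 C and 2 h FRET substrate loading.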

Experiment [14] can be described thus: qHTS assay for identifying genotoxic compounds that show differential cytotoxicity against isogenic chicken DT40 cell lines with known DNA damage response pathways - Rev3 mutant cell line (AID 743014). Further: nearly all actives have a fitted effect of over 55% in size. Further: potency means the concentration at half of the fitted maximal effect.
The nature of experiment [15]: qHTS assay to test for compound auto fluorescence at 460 nm (blue) in HepG2 cells (AID 720687). The method in brief: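 Blue-channel autofluorescence (Ex/Em 405/460 nm, triamterene-equivalent) was measured after 1 hr compound exposure at 37 C, 5% CO2. Cells were HepG2, plated overnight at 37 C in MEM plus 10% FBS.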
For experiment [16], the target named is Androgen receptor (Homo sapiens) (UniProt P10275). Description: qHTS assay to identify small molecule antagonists of the androgen receptor (AR) signaling pathway (AID 743035; active means well fitted inhibition curve with a large enough effect in the signal ratio in the repeat runs, not every such curve was filed as active; inconclusive means weak or mixed curves, or effect the other way; inactive means no such curve, though single readings can be large or run the other way; the % refers to the signal ratio). The method in brief:
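Steps: seed AR-UAS-bla GripTite HEK293 cells, incubate 4 h at 37C; pin in test compound, then add agonist R1881; incubate 16 h at 37C; add LiveBLAzer B/G FRET substrate, 2 h at room temperature; read fluorescence.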

Experiment [17] shares this target. Description: qHTS assay to identify small molecule agonists of the androgen receptor (AR) signaling pathway (AID 743036; active means well fitted activation curve with a large enough effect in the signal ratio in the repeat runs, with a control signal flat, not every such curve was filed as active; inconclusive means weak or mixed curves, or effect the other way; inactive means no such curve, though single readings can be large or run the other way; the % refers to the signal ratio). The method in brief:
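AR-bla HEK293 cells, 2,000/well; 4 h preincubation 37C/5% CO2; compound (DMSO) 16 h at 37C; LiveBLAzer B/G FRET substrate 2 h RT; fluorescence intensity read-out.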

For experiment [18] the target is unchanged. Description: qHTS assay to identify small molecule agonists of the androgen receptor (AR) signaling pathway using the MDA cell line (AID 743040; further: nearly all actives have a fitted effect of over 20% in size). The method in brief: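 Stable MMTV-luciferase reporter in MDA-kb2 cells; note the promoter carries GR as well as AR response elements. 16 h compound treatment, 37C, 0% CO2; ONE-Glo luminescence endpoint.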
The target is the same in experiment [19]. Description: qHTS assay to identify small molecule antagonists of the androgen receptor (AR) signaling pathway using the MDA cell line (AID 743042; further: nearly all actives have a fitted effect of over 55% in size; further: potency means the concentration at half of the fitted maximal effect). The method in brief: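 Antagonist mode: compounds plus R1881 agonist added to MDA-kb2 AR-luc cells, incubated 16 h at 37C. Luciferase reporter luminescence quantified, with multiplexed CellTiter-Fluor readout for cell viability.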

Where “and” joins values, the source holds several entries; their conditions need not be identical. Identical values can stand only once. The source holds several records for some structures; these can differ, active in one and inactive in another. Calls of active or inactive are those of the source. Unless noted, the call rests on the fitted dose curve; in most records, active means well fitted curve in the direction sought with a large enough effect in the repeat runs; inconclusive means weak or mixed curves; inactive means no such curve, though single readings can be large; an effect the other way counts as inactive or inconclusive.
On the % scale 0 is the no-effect control and ±100 the full control effect.

Androgen receptor (Homo sapiens), sequence (P10275 whole entry, looked up): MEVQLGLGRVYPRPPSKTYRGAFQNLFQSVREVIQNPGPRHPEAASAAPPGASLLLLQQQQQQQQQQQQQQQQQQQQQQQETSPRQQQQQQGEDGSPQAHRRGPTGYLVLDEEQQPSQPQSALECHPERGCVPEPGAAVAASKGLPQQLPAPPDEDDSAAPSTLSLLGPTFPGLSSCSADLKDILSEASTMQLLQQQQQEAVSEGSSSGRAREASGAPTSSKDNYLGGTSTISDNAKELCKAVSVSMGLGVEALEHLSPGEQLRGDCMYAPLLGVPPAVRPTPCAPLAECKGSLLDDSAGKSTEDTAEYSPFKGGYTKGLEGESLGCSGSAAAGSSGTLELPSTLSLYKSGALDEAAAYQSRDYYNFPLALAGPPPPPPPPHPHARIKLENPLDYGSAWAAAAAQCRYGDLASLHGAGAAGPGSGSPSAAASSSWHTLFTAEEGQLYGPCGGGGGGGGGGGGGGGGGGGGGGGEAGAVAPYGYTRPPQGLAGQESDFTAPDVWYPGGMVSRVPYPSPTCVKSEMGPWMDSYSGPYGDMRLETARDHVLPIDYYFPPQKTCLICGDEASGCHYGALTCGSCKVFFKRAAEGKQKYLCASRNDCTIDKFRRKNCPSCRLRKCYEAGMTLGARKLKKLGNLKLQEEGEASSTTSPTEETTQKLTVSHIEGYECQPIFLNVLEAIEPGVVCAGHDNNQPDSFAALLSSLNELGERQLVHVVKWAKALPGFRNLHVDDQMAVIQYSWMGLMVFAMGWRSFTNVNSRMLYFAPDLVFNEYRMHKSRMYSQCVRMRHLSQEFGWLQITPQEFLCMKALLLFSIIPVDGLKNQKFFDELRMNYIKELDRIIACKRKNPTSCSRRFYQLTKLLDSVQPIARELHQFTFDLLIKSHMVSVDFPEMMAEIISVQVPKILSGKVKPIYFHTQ

Consider `c1ccc(C(O[C@@H]2CCCN(CCc3ccc4c(c3)OCO4)C2)c2ccccc2)cc1`, for which the Potency result in experiment [1], in [2], in experiment [3], in experiment [4], in [5] and in [6] was “inactive” throughout. Moreover, the Potency entry in experiment [7], in experiment [8], in [11] and in experiment [12] was “inactive” throughout. The Potency is 38.6 µM (active) in [9] and 30.6 µM (active) in experiment [10].

As for `O=C(O)[C@H](O)[C@@H](O)[C@H](O[C@@H]1O[C@H](CO)[C@H](O)[C@H](O)[C@H]1O)[C@H](O)CO`, the values for the fluorescence, % of fluorescent control in experiment [1], in experiment [3] and in [5] were -0.0747% [at 18.6 µM] (inactive), -0.292% [at 18.6 µM] (inactive) and 0.0634% [at 18.6 µM] (inactive), respectively. Moreover, in experiment [4], the fluorescence, % of Rose Bengal was 0.117% [at 18.6 µM] (inactive). Besides, the fluorescence, % of fluorescein control in experiment [6] was -0.112% [at 18.6 µM] (inactive). The Potency result in experiment [7], in experiment [13], in [8], in experiment [14], in [10] and in experiment [11] was “inactive” each time. In experiment [12], the Potency result is “inactive”.

On to `CCCCCCCCCCC[C@@H](C[C@@H]1OC(=O)[C@H]1CCCCCC)OC(=O)[C@H](CC(C)C)NC=O`, for which the Potency entry in experiment [1], in experiment [2], in [3], in [4], in experiment [5] and in [6] was “inactive” in each case. The Potency entry in experiment [15], in experiment [7], in experiment [8], in experiment [11] and in [12] was “inactive” throughout. The results for the Potency in [9] and in [14] were 1.06 µM (active) and 0.376 µM (active), respectively.

As for `O=C(c1ccc(O)c(O)c1)c1ccc(O)cc1O`, the results for the Potency in experiment [1] and in experiment [14] were 35.5 µM (active) and 21.6 µM (active), respectively. For the same compound, the Potency result in [2], in [3], in [4], in experiment [5], in experiment [6] and in [15] was “inactive” in each case. Moreover, the Potency result in [7], in [8], in [11] and in [12] was “inactive” each time.

As for `CCCC(=O)OCCc1ccccc1`, the Potency entry in experiment [1], in experiment [2], in [3], in experiment [4], in experiment [5] and in experiment [6] was “inactive” each time. Besides, the Potency entry in experiment [15], in experiment [7], in experiment [8], in [9] and in experiment [11] was “inactive” in each case.

On to `O=C1c2ccccc2C(=O)N1SC1CCCCC1`, for which the Potency entry in experiment [2], in [4], in [5], in [6] and in experiment [15] was “inactive” in each case. For the same compound, the Potency in [9] was 15.3 µM (active) and 5.45 µM (active); in [14], 6.85 µM (active) and 5.45 µM (active); in experiment [10], 17.2 µM (active) and 4.33 µM (active); in experiment [11] it was 38.9 µM (active) and 49 µM (active).

With `O=C(O)c1cccc(C(F)(F)F)c1`, the Potency result in [2], in experiment [4], in [5], in experiment [6], in [7] and in experiment [13] was “inactive” each time. For the same compound, the Potency result in [8], in experiment [9], in experiment [14], in experiment [10], in [11] and in experiment [12] was “inactive” each time.

On to `O[C@@H]([C@H](O)[C@H](O)CBr)[C@H](O)CBr`, for which the Potency result in experiment [1], in experiment [2], in experiment [3], in experiment [4], in [5] and in [6] was “inactive” each time. Besides, the Potency result in experiment [15], in experiment [8], in experiment [14], in [10], in experiment [11] and in [12] was “inactive” throughout.

Turning to `Clc1ccnc(Cl)n1`, the Potency result in experiment [1], in experiment [3], in [4], in [5], in [6] and in experiment [15] was “inactive” in each case. Besides, the Potency entry in experiment [7], in experiment [13], in [8], in experiment [9], in [14] and in [10] was “inactive” each time. In addition, in experiment [11], the Potency entry was “inactive”.

Regarding `CCC(=O)C(=O)CC`, the Potency entry in experiment [1], in experiment [4], in experiment [5], in experiment [6], in experiment [15] and in experiment [8] was “inactive” in each case. The Potency result in [11] and in experiment [12] was “inactive” throughout. Also, the Potency in experiment [14] was 28.5 µM (active).

In the case of `CC(=O)c1ccc(C(C)=O)cc1`, the Potency entry in [1], in [2], in experiment [3], in [4], in experiment [5] and in experiment [6] was “inactive” each time. Besides, the Potency result in experiment [15], in experiment [7], in experiment [13], in experiment [8], in experiment [14] and in [10] was “inactive” each time. The Potency entry in experiment [11], in experiment [16], in experiment [17], in [12] and in experiment [19] was “inactive” each time. Besides, the result in [18] was inactive.

`CC1=CCC(=C(C)C)CC1`: the Potency result in experiment [1], in experiment [2], in [3], in experiment [4], in [5] and in [6] was “inactive” throughout. In addition, the Potency entry in [15], in experiment [8], in [9], in experiment [14], in [10] and in experiment [11] was “inactive” throughout.

For the compound `OCCN1CCN(CCCN2c3ccccc3Sc3ccc(C(F)(F)F)cc32)CC1`, the Potency entry in [1], in [2], in [3], in [4], in experiment [5] and in [6] was “inactive” each time. Besides, the Potency result in experiment [15], in [7] and in [8] was “inactive” each time. In addition, the Potency in experiment [10] was 4.22 µM (active).

As for `O=C(Nc1ccc2c(O)c(N=Nc3ccc(N=Nc4ccc(S(=O)(=O)O)cc4)cc3)c(S(=O)(=O)O)cc2c1)c1ccccc1`, the Potency result in experiment [1], in [2], in experiment [4], in experiment [5], in [6] and in experiment [15] was “inactive” in each case. Also, the Potency entry in [8], in experiment [9] and in experiment [11] was “inactive” each time. Moreover, the Potency in experiment [12] was 24.3 µM (active).

For the compound `Cc1c2ccccc2c(C)c2c1ccc1ccccc12`, the Potency result in [1], in experiment [2], in experiment [4], in experiment [5] and in [6] was “inactive” each time. The Potency is 3.85 µM (active) and 54.9 µM [inconclusive] (active) in experiment [7]; 30.3 µM (active) and 3.06 µM (active) in experiment [9]; 15.2 µM (active) and 2.73 µM (active) in [14]; 21.5 µM (active) and 4.33 µM (active) in [10]; 48.5 µM (active) and 24.5 µM (active) in [11]; 61.1 µM (active) in [12]. Moreover, the Potency result in experiment [19] was “inactive and 30.6 µM (active)”. Besides, the compound was classed as inactive in experiment [18].
